# High-throughput results deposited in PubChem BioAssay by National Center for Advancing Translational Sciences (NCATS).
# Most compounds without a hit are left out; they make up all but 18% or so of the library.
# RORg inh = qHTS for inhibitors of ROR gamma transcriptional activity; Potency, µM (highest dose often 53.6 µM), inactives show at the top dose activity change, negative = inhibition, usual class: inhibitors; 310,000 tested, 5.4% active; Nuclear receptor ROR-gamma (Mus musculus), P51450; Drosophila S2 Gal4-RORgamma UAS-luciferase reporter, 20 h; further: potency means the concentration at half of the fitted maximal effect; nearly all actives have a fitted effect of over 60% in size
# Target sequence (P51450 whole entry, looked up, the tested form may be a part): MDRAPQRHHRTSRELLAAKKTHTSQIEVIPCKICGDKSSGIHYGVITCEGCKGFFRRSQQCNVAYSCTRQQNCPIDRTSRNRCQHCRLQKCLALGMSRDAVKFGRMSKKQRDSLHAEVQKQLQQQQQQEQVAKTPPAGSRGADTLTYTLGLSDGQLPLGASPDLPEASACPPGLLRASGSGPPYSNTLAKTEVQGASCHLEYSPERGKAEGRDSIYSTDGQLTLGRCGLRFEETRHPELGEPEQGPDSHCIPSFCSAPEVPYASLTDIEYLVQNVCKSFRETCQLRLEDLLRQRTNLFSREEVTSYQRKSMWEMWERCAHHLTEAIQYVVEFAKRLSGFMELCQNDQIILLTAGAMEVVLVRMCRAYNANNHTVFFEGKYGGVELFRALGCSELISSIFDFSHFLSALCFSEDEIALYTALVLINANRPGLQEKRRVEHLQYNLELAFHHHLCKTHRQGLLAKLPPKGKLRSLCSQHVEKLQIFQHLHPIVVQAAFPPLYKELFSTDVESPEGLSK
#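 Stably transfected Drosophila Schneider cells are the test system, with ROR gamma fused to Gal4 and luciferase under UAS control; luminescence is read after 20 hr of 700 uM copper sulfate induction at ambient temperature.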
# DT40 TDP1 no CPT = qHTS for Inhibitors of human tyrosyl-DNA phosphodiesterase 1 (TDP1): qHTS in cells in absence of CPT. DT40 Tdp1-/- hTDP1 cells, no CPT, ATP luminescence, 48 h. 420,000 tested, 15% active. Potency, µM (series often up to 46.2 µM), for the others: top-dose activity change, negative = growth inhibition, actives largely listed as inhibitors. AID 686978, 2013; further: potency means the concentration at half of the fitted maximal effect; nearly all actives have a fitted effect of over 55% in size
#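 Growth kinetics read by CellTiter-Glo luminescence after ≥48 hr at 37 °C. Cells: DT40 Tdp1-/- stably carrying human TDP1, 400 per well, compound exposure in the absence of CPT (DMSO vehicle).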
# Gal4-VP16 FLuc = VP16 counterscreen qHTS for inhibitors of ROR gamma transcriptional activity; Potency, µM (titrated, usually from 53.6 µM), for the others: at the top dose activity, negative = inhibition, most hits filed as inhibitors; Drosophila S2 Gal4-VP16 UAS-luciferase, luminescence, 20 h; AID 2546, 2010; 310,000 tested, 3.5% active;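 further: Gal4-VP16 expression switched on by copper sulfate through the metallothionein promoter; potency means the concentration at half of the fitted maximal effect; nearly all actives have a fitted effect of over 50% in size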
# LDHA inh = qHTS assay for inhibitors of human lactate dehydrogenase; L-lactate dehydrogenase A chain (Homo sapiens), P00338; purified LDHA, NADH/diaphorase-resazurin fluorescence; hits give low values; activity change, % (values are at about 110 or 230 µM); 480,000 tested, 0.15% active; in the data active means activity change below about -30%; inconclusive means mostly about -25% to -30%;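 further: plate controls were DMSO wells for no effect and wells without enzyme for full effect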
#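 Human LDH5 at 2 nM final in Tris HCl pH 7.4 with 0.06 mM NADH and 0.2 mM pyruvate, reacted 5 minutes at room temperature. Remaining NADH coupled via diaphorase/resazurin; resorufin fluorescence read at 0 and 20 minutes, normalized to enzyme-free and DMSO wells.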
# IL1B secr inh = qHTS for Inhibitors of Inflammasome Signaling: IL-1-beta AlphaLISA Primary Screen. THP-1 LPS/ATP IL-1B secretion, AlphaLISA, 16 h; hits give low values. activity change, % at 57.5 µM. 360,000 tested, 4.7% active; in the data active means activity change below about -50%; inconclusive means mostly about -30% to -49%
#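 Secreted IL-1B measured by AlphaLISA bead assay after 16 h compound exposure of THP-1 cells; compounds (final up to 57.5 uM) added 1 h before LPS (250 ng/mL) and ATP (1.25 mM) stimulation; lower signal means less secretion.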
# TDP1 cell CPT = qHTS for Inhibitors of human tyrosyl-DNA phosphodiesterase 1 (TDP1): qHTS in cells in presence of CPT | AID 686979, 2013 | chicken DT40 Tdp1-/-;hTDP1 cells + 20 nM CPT, ATP luminescence, 48 h | Potency, µM (highest dose often 46.2 µM), for the others: at the top dose activity change, negative = growth inhibition, hits mostly inhibitors | 420,000 tested, 12% active; further: potency means the concentration at half of the fitted maximal effect; nearly all actives have a fitted effect of over 55% in size
#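 Chicken DT40 Tdp1-/- cells complemented with human TDP1, 400 cells/well, exposed to compounds plus 20 nM camptothecin for at least 48 h at 37 C; viability read as ATP content by CellTiter-Glo luminescence.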
# An asterisk follows results filed as active; ? = inconclusive; · = no result shown; [ ] = another dose, or the depositor's remark. Unless noted, the call rests on the fitted dose curve; in most records, active means well fitted curve in the direction sought with a large enough effect; inconclusive means small, poorly fitted or top-dose-only effect, or another doubt; inactive means no such curve, though single readings can be large; an effect the other way counts as inactive or inconclusive. Unless noted, on the % scale 0 is the no-effect control and ±100 the full control effect.
SMILES,RORg inh,DT40 TDP1 no CPT,Gal4-VP16 FLuc,LDHA inh,IL1B secr inh,TDP1 cell CPT
CCCCN(CC)CCNC(=O)Cn1cnc2sc(C)c(S(=O)(=O)N3CCN(c4ccccc4OC)CC3)c2c1=O,·,?,·,-7.9,·,?
Clc1ccc(/C=C/c2ccnc3ccccc23)cc1,·,8.91µM*,·,-0.1,·,10µM*
BrC(=C\c1ccccc1)/C=N/Nc1nc2ccccc2[nH]1,3.16µM*,?,5.01µM*,-5.2,-28.6,18.4µM*
Cc1cccc(NC(=S)N/N=C(\c2ccccc2)C(C)C)c1,4.47µM*,5.8µM*,?,-9.3,8.5,?
CC(=O)Nc1ccc(S(=O)(=O)NC(CC(=O)N(C)Cc2ccccc2)C(C)C)cc1 (configuration not stated),0.5%,23.1µM*,1.2%,-5.6,-3.1,11.6µM*
CC(=O)c1ccc(C(=O)Nc2ccc(SC3CCCC3)cc2)s1,·,·,·,1.4,·,·
COC(=O)CC1C2(C)CC34OC5(C)O[C@@]6(C7/C(=C(/OC)C(C)C)C(=O)OC(c8ccoc8)[C@@]7(C)C(OC(=O)C(C)C)C(OC)[C@]6(O5)[C@@]13C)C(OC)[C@]4(OC)C2OC(C)=O (some centres not stated),16.3%,13µM*,2.7%,·,·,8.2µM*
CCn1c(N)c(-c2csc(Nc3cc(C)ccc3C)n2)c(=O)[nH]c1=O,·,·,·,2.4,·,·
Cc1cccc2c1N(CCOc1ccc(C(C)(C)C)cc1)C(=O)C2=O,-32.7%,4.11µM*,?,-2.7,-6.5,2.91µM*
N#Cc1ccc(OCCOC(=O)COc2ccc(Cl)cc2Br)cc1,·,·,·,7.3,·,·
CO[C@H]1C=CO[C@@]2(C)Oc3c(C)c(O)c4c(O)c(c5c(nc6cc(C)ccn65)c4c3C2=O)NC(=O)/C(C)=C\C=C[C@H](C)[C@H](O)[C@@H](C)[C@@H](O)[C@@H](C)[C@H](OC(C)=O)[C@@H]1C,·,13.3µM*,·,·,·,?
COc1cc(C(O)c2nc(-c3cccc(NC(C)=O)c3)cs2)ccc1F (configuration not stated),·,16.4µM*,·,-6.1,19.1,?
O=C(NC1CCN(CCCc2nc3ccccc3o2)CC1)C1CC1,·,·,·,7.1,·,·
COC(=O)c1ccc(C)c(NC(=O)Cc2cc(C)ccc2OC)c1,·,·,·,8.6,·,·
CCOc1ccc(CCNC(=O)c2ccc3c(c2)N(Cc2ccccc2)C(=O)c2ccccc2S3=O)cc1OCC (configuration not stated),·,5.8µM*,·,1.8,·,16.4µM*
CC1CC(C)(C)NC(=S)N1CCCC(=O)N1CCN(c2ccc(F)cc2)CC1 (configuration not stated),10µM*,?,-94.6%,-7.5,2.4,-21.8%
c1ccc2c(C3=NNC(=NC4CCCCC4)SC3)c[nH]c2c1,8.5%[10 µM],?,-7.3%,1.2,-96.3*,?
CCCOP(=O)(c1ccc(N(C)C)cc1)C(O)c1ccccc1OC (configuration not stated),11.1%[10 µM],?,1.3%,-0.2,-14.6,-7.0%
COc1ccc(Br)cc1CNC(=O)CSc1n[nH]c(-c2ccccc2)n1,·,20.6µM*,·,9.7,·,13µM*
O=C(Nc1ccn(CCCNCc2ccccn2)c(=O)n1)OCc1ccccc1,·,0.4%,·,-8.4,21.2,9.8%
CCOC(=O)c1ccc(NC(=O)CC2SC(c3cc4ccccc4oc3=O)=NC2=O)cc1 (configuration not stated),·,·,·,-30.6*,·,·
COC(=O)c1ccc(CNC(=O)c2ccc(C#N)cc2)cc1,·,·,·,1.1,·,·
Cc1ccc2c(CC(=O)NCc3ccccc3)coc2c1C,·,3.26µM*,·,1.8,·,4.11µM*
O=C(c1cccc(Cl)c1)N1CCC(=O)N([C@H](COCc2ccccc2)Cc2ccccc2)CC1,·,18.4µM*,·,-5.0,?,?
CN(C(=O)CNc1cc(F)ccc1F)C1CCS(=O)(=O)C1 (configuration not stated),·,·,·,-3.9,·,·
SMILES,RORg inh,DT40 TDP1 no CPT,Gal4-VP16 FLuc,LDHA inh,IL1B secr inh,TDP1 cell CPT
COc1ccc(OC(C)C(=O)Nc2ccc([N+](=O)[O-])cc2)cc1 (configuration not stated),?,20.6µM*,-0.1%,-16.5,0.0,?
Cc1ccc(S(=O)(=O)c2[nH]c(-c3ccccc3)nc2SCCC(=O)O)cc1,·,0.6%,·,-2.0,·,3.5%
Cc1cc(C)cc(Cn2c3ccc(NC(=S)NCc4ccccc4F)cc3c(=O)n2C)c1,·,?,·,-2.1,?,?
COc1ccc(C(=O)N2CCN(c3oc(-c4cccs4)nc3C#N)CC2)cc1OC,·,·,·,-2.7,·,·
O=C(NC(=S)NN1CCCCC1c1cccnc1)c1ccc(Cl)cc1Cl (configuration not stated),1.58µM*,25.9µM*,4.47µM*,-9.9,-14.9,?
CC1Cc2ccccc2N1C(=O)COC(=O)c1ccc(Cl)c([N+](=O)[O-])c1 (configuration not stated),·,·,·,4.4,·,·
C=CCOc1c(Br)cc(CNn2cn[nH]c2=S)cc1OC,10µM*,-12.1%,-2.3%,-6.2,9.4,-3.0%
NC1=NC(=Nc2ccc(Cl)cc2)c2ccccc21,-10.3%,-29.0%,?,-4.6,-14.3,0.5%
CC(=O)c1cccc(NC(=O)CCc2nc3cccnc3n2Cc2cccs2)c1,·,-107.2%,·,-3.6,·,?
CSc1ccc(C2=NN(C(=O)C(C)C)C(c3ccc4nccnc4c3)C2)cc1 (configuration not stated),·,·,·,-2.7,·,·
Cc1nc(C(=O)NNC(=O)c2ccc(Cl)cc2)cs1,3.98µM*,11.6µM*,?,0.4,66.4,16.4µM*
CCS(=O)(=O)c1ccccc1C(=O)N(Cc1cccnc1)c1nc2cc(C)c(C)cc2s1,·,23.1µM*,·,1.9,·,?
CC(=O)N=c1sccn1CC(O)c1ccccc1 (configuration not stated),-2.4%,1.5%,10.3%,-2.9,25.6,-28.7%
